Tau fluor cs = counter-screen for tau fibril formation inhibitors; Potency, µM (highest dose often 57.7 µM), without a hit: at the top dose activity change, negative = decrease; tau K18 P301L Alexa594 fluorescence, heparin fibrillization; 0.93% of 280,000 active; AID 1463; also: nearly all actives have a fitted effect of over 55% in size
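Human K18 P301L tau (15 uM unlabeled plus 0.24 uM Alexa 594-labeled, final) in 100 mM sodium acetate pH 7 was mixed with compound and 20 uM heparin and incubated 6 hr at 37 C.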
HPGD block = HPGD (human) dehydrogenase inhibition | P15428 | purified HPGD, NADH fluorescence kinetic, PGE2 substrate | Potency, µM, without a hit: top-dose activity change, negative = inhibition, actives largely listed as inhibitors | 4.3% of 150,000 active; active = well fitted inhibition curve with a large enough effect, not every such curve was filed as active; inconclusive = small, poorly fitted or top-dose-only effect, or another doubt; inactive = no such curve, though single readings can be large or run the other way
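NADH formation kinetics: reaction with 30 uM PGE2 and 1 mM NAD+ (final), 20 nM enzyme, Tris-HCl pH 8 with Tween 20, after 15 min compound preincubation at room temperature. Fluorescence change, last versus first of five reads.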
Tau fibril FP = tau fibrillization inhibition (FP); K18 P301L tau heparin fibrillization, Alexa594 FP, 6 h; 0.39% of 280,000 active; AID 1468; Potency, µM (top dose mostly 57.7 µM), without a hit: top-dose activity, negative = inhibition, actives largely listed as inhibitors; also: nearly all actives have a fitted effect of over 55% in size
Target sequence (P10636 561-689 P618L limits assumed): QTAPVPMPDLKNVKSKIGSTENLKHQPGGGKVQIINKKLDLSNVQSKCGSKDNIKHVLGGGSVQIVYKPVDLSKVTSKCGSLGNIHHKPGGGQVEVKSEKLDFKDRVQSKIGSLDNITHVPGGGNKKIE
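K18 P301L tau (15 uM unlabeled/0.24 uM Alexa 594-labeled, final) + compound + heparin 20 uM final; 100 mM NaOAc pH 7; 6 hr 37 C; ThT 30 uM final added, 1 hr RT; FP ex 555/em 632 nm.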
NPSR antag = blocks cAMP signaling of the human neuropeptide S receptor; Q6W5P4; CHO-NPSR cells, cAMP TR-FRET, antagonist mode; Potency, µM (top dose mostly 38.3 µM), for inactives: at the highest dose activity change, negative = inhibition, most hits filed as inhibitors; 1% of 220,000 active; also: nearly all actives have a fitted effect of over 50% in size
Target sequence (Q6W5P4 whole entry, looked up): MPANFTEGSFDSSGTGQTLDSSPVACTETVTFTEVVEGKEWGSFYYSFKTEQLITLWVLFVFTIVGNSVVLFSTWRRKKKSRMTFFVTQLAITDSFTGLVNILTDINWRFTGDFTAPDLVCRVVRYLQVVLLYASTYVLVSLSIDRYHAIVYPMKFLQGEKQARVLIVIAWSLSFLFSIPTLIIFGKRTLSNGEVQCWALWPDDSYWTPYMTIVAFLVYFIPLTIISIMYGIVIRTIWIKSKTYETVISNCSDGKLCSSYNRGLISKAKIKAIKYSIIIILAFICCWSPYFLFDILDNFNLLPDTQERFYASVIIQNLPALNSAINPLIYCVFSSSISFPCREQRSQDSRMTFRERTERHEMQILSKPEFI
Tau ThT inhib = blocks human tau fibril formation measured by thioflavin T; recombinant tau K18 P301L (four-repeat tau fragment), heparin-induced fibrillization, ThT fluorescence; 2.1% of 270,000 active; Potency, µM (series often up to 57.4 µM), for inactives: at the highest dose activity, negative = inhibition, most hits filed as inhibitors; also: nearly all actives have a fitted effect of over 55% in size
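Heparin-induced (20 uM) aggregation of recombinant human K18 P301L tau, 15 uM unlabeled with 0.24 uM labeled, pH 7 acetate buffer, 6 hr at 37 C with compound. Fibrils quantified by 30 uM ThT fluorescence after 1 hr ambient incubation.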
ALDH1A1 block = inhibitors of human aldehyde dehydrogenase 1A1. P00352. Purified ALDH1A1, NADH fluorescence, propionaldehyde substrate. Potency, µM (titrated, usually from 75.3 µM), inactives show at the highest dose activity, negative = inhibition, usual class: inhibitors. 7.3% of 220,000 active. AID 1030; active = well fitted inhibition curve with a large enough effect, not every such curve was filed as active; inconclusive = small, poorly fitted or top-dose-only effect, or another doubt; inactive = no such curve, though single readings can be large or run the other way;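 also: plate controls were no enzyme wells and a reference inhibitor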
Active calls of the source: *; ? = inconclusive; . = not tested or not shown; ! = a repeat was not active; [ ] = dose if it differs, or a comment. A selection: hits, their analogues and other compounds. The true share with any hit is near 9.5%. Unless noted, calls follow the shape of the dose curve; as a rule, active = well fitted curve in the direction sought with a large enough effect; inconclusive = small, poorly fitted or top-dose-only effect, or another doubt; inactive = no such curve, though single readings can be large; an effect the other way counts as inactive or inconclusive. Unless noted, % is scaled to controls: 0 for no effect and ±100 for the full control effect; potency is read from the fitted curve at half-maximal effect.

SMILES	Tau fluor cs	HPGD block	Tau fibril FP	NPSR antag	Tau ThT inhib	ALDH1A1 block
Cc1ccc(NC(=O)CSc2n[nH]c(-c3ccc(F)cc3)n2)cc1F	?	.	?	.	2%	.
CCC(C)Oc1cccc(OCCCCN2C(=O)NC(C)(C)C2=O)c1 (centres undefined)	-4%	-8%	10%	-14%[46.1 µM]	-5%	-12%
COc1ccc(S(=O)(=O)c2c(SC)nn(CC(=O)Nc3ccc(C)c(Cl)c3)c2N)cc1	?	.	25µM*	.	7%	.
CCc1cccc(-n2c(=O)c3cccnc3n2CC(=O)Nc2ccccc2C(=O)OC)c1	-6%	.	-5%	.	6%	.
COC(=O)c1ccc(COc2ccc(/C=N/Nc3cccc(C(=O)O)c3)cc2)cc1	?	.	-3%	3%	16µM*	.
CC(=O)c1ccc(OC(C)C)c(CSc2nc(O)cc(=O)[nH]2)c1	-7%	3.5µM*	-8%	-10%[46.1 µM]	-19%	?
CC1Cc2ccccc2N1C(=O)c1ccc(N2CCCC2)c([N+](=O)[O-])c1 (centres undefined)	-18%	-20%	10%	-23%	?	13µM*
CN(C)S(=O)(=O)c1ccc(C(=O)NCCSc2c(-c3ccc(Br)cc3)[nH]c3ccccc23)cc1	4.5µM*[quencher]	.	?	.	-6%	.
c1ccc(-n2nnnc2SCc2cn3ccccc3n2)cc1	2%	-7%	6%	-9%[46.1 µM]	2%	4µM*
Cc1cccc(C(=O)N(Cc2ccccc2F)C2CCS(=O)(=O)C2)c1 (centres undefined)	-4%	.	-5%	.	3%	.
CCSc1nc2c(c(=O)[nH]c(=O)n2C)n1CC(O)COc1ccccc1C (centres undefined)	8%	14µM*	3%	14%[46.1 µM]	9%	28µM*
O=C(NC1CC1)C1CCN(c2ncnc3c2sc2cccc(F)c23)CC1	-15%	16µM*	6%	-11%[46.1 µM]	?	?
O=C(Cn1c(=O)n2nc(-c3cccc(F)c3)nc2c2ccccc21)N1CCN(c2ccc(F)cc2)CC1	-9%	.	?	.	-3%	.
CC(=O)c1sc2nc(C)c3c(c2c1N)CCCC3	-15%	.	1%	-22%	?	.
Cc1cccc(-n2c(-c3ccoc3C)n[nH]c2=S)c1	9%	25µM*	-4%	-5%	6%	-3%
COc1ccc(/C=C/C2=CC(C)(C)NC(=S)N2)cc1	-6%	.	6%	-6%	?	5.6µM*
COc1ccc(Cl)cc1C(=O)Nc1ccc(CN2CCCCC2)cc1	-13%	.	-9%	9%	-12%	-4%
O=C(O)c1cc(-c2ccco2)nc2ccc(Br)cc12	?	?	?	6.3µM*!	16µM*!	4µM*!
CCCN(CCC)C(=O)c1ccc2c(c1)OCO2	-2%	25µM*	0%	5%	-1%	4%
COCCCn1c(SCC(=O)Nc2cccc(C(=O)OC)c2)nnc1-c1ccncc1	-4%	.	0%	-1%[46.1 µM]	-10%	12%
COc1ccc(S(=O)(=O)Nc2ccccc2C)cc1C(=O)N1CCOCC1	-2%	.	-1%	-8%	4%	10µM*
O=C(Nc1nnc(C23CC4CC(CC(C4)C2)C3)s1)c1ccco1	-8%	-12%	-8%	-9%[46.1 µM]	-7%	1%
O=C(Nc1cc(C(=O)Nc2ccc(S(=O)(=O)O)cc2S(=O)(=O)O)cc(C(=O)Nc2ccc(S(=O)(=O)O)cc2S(=O)(=O)O)c1)Nc1cc(C(=O)Nc2ccc(S(=O)(=O)O)cc2S(=O)(=O)O)cc(C(=O)Nc2ccc(S(=O)(=O)O)cc2S(=O)(=O)O)c1	-6%	-8%	14µM*	-11%[46.1 µM]	?	-3%
Cn1c(=O)[nH]c(=O)c2c1nc(SCCN1CCCCC1)n2Cc1ccccc1	4%	25µM*	0%	1%[46.1 µM]	-1%	?
COc1ccc(/C=C2/CCCC(C(=O)C(F)(F)F)=C2O)cc1OC	-11%	.	-4%	-2%[7.67 µM]	?	.
SMILES	Tau fluor cs	HPGD block	Tau fibril FP	NPSR antag	Tau ThT inhib	ALDH1A1 block
CC(C)(C)c1ccc(S(=O)(=O)Nc2ccccn2)cc1	3%	.	-1%	-2%	0%	32µM*
COc1ccccc1NC(=O)CN1C(=O)C(c2ccc(F)cc2)=NC1(C)C	-9%	.	-3%	.	-1%	.
CCOc1ccccc1NC(=O)Cn1nc(N2CCN(c3ccccc3)CC2)ccc1=O	-13%	.	3%	.	?	.
CCOC(=O)C1CCCN(C(=O)Cn2sc3nc(C)cc(C)c3c2=O)C1 (centres undefined)	-28%	?	25µM*	?	11µM*	?
CC(C)CO/N=C1/C[C@@H](O)[C@@H](O)[C@@H]2[C@@H]3C(=O)N(C(C)(C)C)C(=O)[C@H]3CC[C@@H]12	-3%[11.6 µM]	.	-2%[11.6 µM]	.	-3%[11.5 µM]	-6%[13.5 µM]
COC(=O)c1cnc2ccccc2n1	3%	-12%	7%	-7%[46.1 µM]	-3%	1%
Cc1nc2ccc(S(=O)(=O)NCC(=O)Nc3ccc(F)cc3F)cc2s1	-1%	.	1%	.	3%	.
COc1ccccc1/C=C/C=N/n1c(C2CCCCC2)n[nH]c1=S	-25%	7.1µM*	-2%	-28%	-12%	?
Cc1c2cnn(CC(=O)N3CCCCC3)c(=O)c2c(C)n1Cc1ccc(Cl)cc1	-1%	.	-5%	.	-3%	.
CCOC(=O)C1(CCc2ccccc2)CCN(C(=O)C2CCOCC2)CC1	10%	.	-1%	1%	4%	7%
COc1ccc(/C=C/C(=O)OCC(=O)NC(=O)NC(C)(C)C)cc1	-6%	.	6%	1%	-10%	14%
CCCCN(CCCC)CC(O)Cn1cc(/C=C/C(=O)c2ccccc2)c2ccccc21 (centres undefined)	?	.	-7%	.	?	.
O=C(NCc1n[nH]c(=S)n1-c1cccc(C(F)(F)F)c1)c1ccc(S(=O)(=O)N2CCCC2)cc1	-16%	.	-13%	-1%	-1%	?
CCS(=O)(=O)CCSc1nc(-c2ccc(Br)cc2)cc(-c2ccccc2)c1C#N	-7%	.	?	.	-8%	.
C=C1CCO[C@@]2([C@H](O)[C@@](C)(O)CO)NC(=O)[C@]1(O)NC2=O	.	-8%	.	.	.	7%[13.5 µM]
Cc1ccc(C(=O)O/N=C\c2ccc(N3CCOCC3)c([N+](=O)[O-])c2)cc1	-16%	-23%	-6%	-5%[46.1 µM]	?	2.2µM*
Cc1cccc(N2CCN(C(=O)Cn3nc(Cc4cccnc4)c4ccccc4c3=O)CC2)c1C	-7%	.	11%	.	-17%	.
CCOc1ccc(Br)cc1S(=O)(=O)Nc1nc(CN2CCOCC2)nc2sc(C)c(C)c12	0%	-5%	-2%	-21%[46.1 µM]	-8%	13µM*
Cc1cc(C)nc(SCC(=O)c2cc3ccccc3oc2=O)n1	7%	18µM*	7%	-7%[46.1 µM]	4%	14µM*
CCn1c(C(=O)N2CCc3ccccc3C2)cc2oc3ccccc3c21	-13%	?	2%	-30%[46.1 µM]	-15%	?
CCOC(=O)c1c(NC(=O)C[n+]2ccc(Cc3ccccc3)cc2)sc(C)c1C	-14%	.	-9%	-27%	?	0.71µM*
O=C(/C=C/c1ccc([N+](=O)[O-])cc1)NCc1ccco1	-7%	-11%	2%	-9%[46.1 µM]	-14%	-7%
c1ccc(-c2nnc(CSc3nnc(-c4ccncc4)n3Cc3ccco3)o2)cc1	8%	20µM*	2%	7%[46.1 µM]	7%	9%
Cc1c(Cl)cccc1NC(=O)CNCc1ccccc1F	-12%	.	-2%	-1%	-12%	0%
CCSC1=C(C#N)C(c2ccc(Cl)cc2)C2=C(CCCC2=O)N1 (centres undefined)	-13%	-15%	-3%	-24%[46.1 µM]	-1%	-9%
COc1ccccc1NC(=O)CN(Cc1ccco1)C(=O)c1cc2ccccc2o1	-5%	.	-5%	-23%	-5%	22µM*

Assay outcomes from PubChem.
